Reference: PubChem BioAssay (NCATS)
Results filed as inconclusive are left out. Active and inactive are the calls of the source. Unless noted, calls come from the whole dose curve; as a rule, active = well fitted curve in either direction with a large enough effect (not every such curve was filed as active); inconclusive = small, poorly fitted or top-dose-only effect, or another doubt; inactive = flat fitted curve, though single readings scatter.

Assays:
[1] = target: Lysosomal acid glucosylceramidase (Homo sapiens) (UniProt P04062); assay: Glucocerebrosidase-p2 (AID 348; in the data active = potency below about 10 µM; note: potency is the fitted concentration of half-maximal effect); conditions: purified GBA, blue fluorogenic substrate, 40 min
In short: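 Compounds titrated from 0.6 nM upwards against 0.2 nM enzyme in pH 5.9 citric acid/KH2PO4, taurocholate, tween-20; blue fluorogenic substrate 80 uM, 40 min room temperature, stopped and read Ex 365/Em 440 for AC50.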

[2] = AP1 Signaling Pathway (AID 357); conditions: ME-180 AP-1-bla reporter, EGF-induced, beta-lactamase ratio, 5 h; at 7.69 µM (top of the series) unless noted;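 note: ME-180 reporter cells stimulated with EGF at its EC50 level; % is set by controls: 0 for no effect and ±100 for the full control effect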
In short: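 In this screen, ME-180 cells in Opti-MEM with 0.5% dialyzed FBS received EC50 EGF and compound titrations for 5 h. AP-1 reporter beta-lactamase was detected via CCF4 ratio, giving AC50 for positive and negative modulators.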

[3] = target: Cytochrome P450 1A2 (Homo sapiens) (UniProt P05177); assay: p450-cyp1a2 (AID 410; calls by dose curve; note: potency is the fitted concentration of half-maximal effect;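 for activity change, negative = inhibition: -100% = full effect of reference inhibitor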); conditions: recombinant CYP1A2, luciferin-ME demethylation, luminescence; series mostly up to 57 µM
In short: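 Inhibition was calculated relative to 57 uM furafylline (full inhibition). The reaction used human CYP1A2 at 20nM with Luciferin-ME at its Km, 100uM, driven by an NADPH-regenerating system for 60 min at room temperature.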

[4] = NFAT Signaling Pathway (AID 444); conditions: Jurkat NFAT-bla M1, carbachol, beta-lactamase ratio, 5 h; at 7.69 µM (top of the series) unless noted;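 note: carbachol stimulus at about its EC50 of 1 µM final; % is set by controls: 0 for no effect and ±100 for the full control effect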
In short: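 Read-out: CCF4 FRET ratio (460 nm/530 nm) after 1 h RT dye loading, used for %activity and AC50 from titration series. Cells: Jurkat NFAT-β-lactamase/M1 line, treated with compound plus 1 uM carbachol for 5 h, 37 °C.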

[5] = Stat Signaling Pathway (AID 446); conditions: ME-180 SIE beta-lactamase reporter, IL-6 stimulated, 5 h; at 7.69 µM (top of the series) unless noted;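 note: ME-180 cervical cancer cells given 40 pM IL-6 alongside compound; SIE-controlled beta-lactamase reporter measured as 460/530 nm FRET emission ratio; % is set by controls: 0 for no effect and ±100 for the full control effect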
In short: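 IL-6/STAT signaling read in ME-180 cells via an SIE beta-lactamase reporter. Stimulus was 40 pM IL-6 (its AC50) for 5 hrs, so both activation and inhibition register.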

[6] = target: Glucocorticoid receptor (Homo sapiens) (UniProt P04150); assay: GR-GFP Redistribution (AID 450;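 active = compounds whose dose series gives a full or clear partial fitted curve of increased nuclear translocation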; note: potency is the fitted concentration of half-maximal effect); conditions: U2OS GR-GFP nuclear translocation, laser cytometry, 2 h
[7] = target: Glucocorticoid receptor (Homo sapiens) (UniProt P04150); assay: GR-EFC Redistribution (AID 451; calls by dose curve; note: potency is the fitted concentration of half-maximal effect); conditions: CHO-K1 GR-EFC translocation, beta-gal luminescence, 2 h
In short: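 Translocation of GR-ED fusion to nuclear EA restores b-gal, read by luminescence after 1 h room-temperature detection. Engineered CHO-K1 biosensor cells, 1,000/well, exposed 2 h at 37 C to titrations up to 46 uM final.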

[8] = target: Mitogen-activated protein kinase 10 (Mus musculus) (UniProt Q61831); assay: JNK3 AlphaScreen Assay (AID 530); conditions: JNK3 lysate, c-Jun phosphorylation; series mostly up to 57.1 µM;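 note: kinase came from lysate of stimulated human HepG2 cells; signal reports phosphorylation of biotinylated GST-cJun 1-79 at Ser73 with 10 µM ATP; % is set by controls: 0 for no effect and ±100 for the full control effect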
In short: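 Room-temperature AlphaScreen kinase assay; pre-activated HepG2 lysate as JNK3 source, biotin-GST-cJun(1-79) substrate, 10 uM ATP, compound 15 min preincubation.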

[9] = target: Cytochrome P450 3A4 (Homo sapiens) (UniProt P08684); assay: qHTS Assay for Inhibitors and Substrates of Cytochrome P450 3A4 (AID 884; active = well fitted curve in the direction sought with a large enough effect; an effect the other way counts as inactive or inconclusive; note: nearly all actives have a fitted effect of over 50% in size; note: potency is the fitted concentration of half-maximal effect); conditions: recombinant CYP3A4, Luciferin-PPXE luminescence; series mostly up to 57.1 µM
In short: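 20 nM human CYP3A4 with 25 uM Luciferin-PPXE (at KM) in 200 mM KPO4, preincubated 10 min with compound; NADPH regeneration started a 60 min RT reaction. Luciferin detected by luminescence, normalized to 57 uM ketoconazole as full inhibition.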

[10] = target: Cytochrome P450 3A4 (Homo sapiens) (UniProt P08684); assay: qHTS Assay for Activators of Cytochrome P450 3A4 (AID 885; active = well fitted curve in the direction sought with a large enough effect; an effect the other way counts as inactive or inconclusive; note: nearly all actives have a fitted effect of over 65% in size; note: potency is the fitted concentration of half-maximal effect); conditions: recombinant CYP3A4, Luciferin-PPXE luminescence, 60 min; series mostly up to 57.1 µM
In short: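 Quantitative HTS format: compounds preincubated with 20nM human CYP3A4 and Luciferin-PPXE substrate at KM, reaction started by NADPH regeneration, stopped after 60 min, luciferase luminescence read 20 min later.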

[11] = target: Cytochrome P450 2C19 (Homo sapiens) (UniProt P33261); assay: qHTS Assay for Inhibitors and Substrates of Cytochrome P450 2C19 (AID 899; active = well fitted curve in the direction sought with a large enough effect; an effect the other way counts as inactive or inconclusive; note: potency is the fitted concentration of half-maximal effect; nearly all actives have a fitted effect of over 60% in size); conditions: recombinant CYP2C19, luciferin-H EGE luminescence; series mostly up to 57.1 µM
In short: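 Luminescence readout of luciferin formed from 10uM Luciferin-H EGE (KM level) by 5 nM CYP2C19 in 50mM KPO4. 60 min NADPH-driven reaction at 37C after 10 min compound preincubation; data scaled to 57uM ketoconazole inhibition.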

[12] = Primary qHTS for small molecule stabilizers of the endoplasmic reticulum resident proteome: Secreted ER Calcium Modulated Protein (SERCaMP) assay (AID 1508630; active = well fitted curve in the direction sought with a large enough effect; an effect the other way counts as inactive or inconclusive; note: % is set by controls: 0 for no effect and ±100 for the full control effect); conditions: SH-SY5Y GLuc-SERCaMP (Gaussia luciferase released on ER calcium loss) secretion, thapsigargin, luminescence; series mostly up to 38.4 µM
In short: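 GLuc-SERCaMP-expressing SH-SY5Y cells, pretreated 16 h with compound, are challenged with thapsigargin to empty ER calcium stores; after 4 h, coelenterazine is added directly to the medium and luminescence is imaged.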

[13] = target: 3',5'-cyclic-AMP phosphodiesterase 4B (Homo sapiens) (UniProt Q07343); assay: qHTS Assay for Inhibitors of PDE-IV (AID 607; active = well fitted activation curve with a large enough effect in the main read-out, with a control signal flat, not every such curve was filed as active; note: % of control where 0% means no effect); conditions: HEK293 ACTOne CNG channel cells, membrane potential fluorescence; series mostly up to 22.9 µM
In short: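 Live HEK293 cells with a modified cyclic nucleotide-gated (CNG) channel report intracellular cAMP via membrane-potential dye fluorescence (ex 535/em 590 nm). Endogenous PDE-IV was targeted. Compounds were tested at up to 22.9 uM final; RO 20-1724 100 uM served as control.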

[14] = qHTS Assay for Identification of Small Molecule Agonists for Hypoxia Response Element Signaling Pathway (AID 914; active = well fitted activation curve with a large enough effect in the signal ratio, with a control signal flat, not every such curve was filed as active; the % refers to the signal ratio; note: % of control where 0% means no effect); conditions: ME-180 (cervical carcinoma) HRE-bla reporter, beta-lactamase ratio, CoCl2, 17 h; activation: stronger effect = higher value
In short: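 In Opti-MEM containing 0.5% dialyzed FBS and 10 mM HEPES, ME-180 HRE-bla cells received a compound titration and EC50 CoCl2. They were incubated 17 hours, then CCF4-loaded 2.5 hours at room temperature before ratio reading.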

[15] = Confirmation and Secondary Assay for Modulators of Hemoglobin Beta Chain Splicing at IVS2 654 locus (AID 910; active = well fitted curve in the direction sought with a large enough effect; an effect the other way counts as inactive or inconclusive;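 note: HeLa cells stably carrying EGFP split by mutant beta-globin IVS2-654 intron; per-well total GFP intensity by laser scanning cytometry after 2-day treatment; % of control where 0% means no effect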); conditions: HeLa EGFP-654 splicing reporter, GFP fluorescence, 48 h; series mostly up to 38.3 µM
In short: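 Readout: per-well total peak green fluorescence (488 nm ex, 500–520 nm em) from objects 5–250 µm, reflecting correct splicing of an EGFP-654 reporter. Compounds were applied for 2 days at 37 °C to overnight-plated HeLa EGFP-654 cells; controls were DMSO and 500 nM IVS2-654 PNA.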

[16] = Confirmation and Secondary Assay for Modulators of Hemoglobin Beta Chain Splicing at IVS2 705 locus (AID 930; active = well fitted curve in the direction sought with a large enough effect; an effect the other way counts as inactive or inconclusive;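 note: HeLa cells stably expressing the EGFP-705 splicing reporter; GFP fluorescence per well restored by corrected splicing of the IVS2-705 intron in EGFP; % of control where 0% means no effect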); conditions: HeLa EGFP-705 splicing reporter, GFP fluorescence, 48 h; series mostly up to 38.3 µM
In short: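 Per-well GFP, captured at 1 x 8 µm resolution with 488 nm excitation, served as the read-out for HeLa EGFP-705 cells incubated 2 days with test compound versus DMSO.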

[17] = target: Cytochrome P450 2C9 (Homo sapiens) (UniProt P11712); assay: qHTS Assay for Inhibitors and Substrates of Cytochrome P450 2C9 (AID 883; active = well fitted curve in the direction sought with a large enough effect; an effect the other way counts as inactive or inconclusive; note: potency is the fitted concentration of half-maximal effect; nearly all actives have a fitted effect of over 60% in size); conditions: recombinant CYP2C9, luciferin-H luminescence, 60 min; series mostly up to 57.1 µM
In short: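 Luminescent read-out of deoxyluciferin hydroxylation, normalized to 57uM sulphaphenazole (AC100). Reaction: 10nM enzyme, 100uM Luciferin-H (equal to KM), 25mM KPO4, 10 min compound preincubation, then 60 min with NADPH regeneration, both at 37C.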

Glucocorticoid receptor (Homo sapiens), sequence (P04150 whole entry, looked up, the tested form may be a part): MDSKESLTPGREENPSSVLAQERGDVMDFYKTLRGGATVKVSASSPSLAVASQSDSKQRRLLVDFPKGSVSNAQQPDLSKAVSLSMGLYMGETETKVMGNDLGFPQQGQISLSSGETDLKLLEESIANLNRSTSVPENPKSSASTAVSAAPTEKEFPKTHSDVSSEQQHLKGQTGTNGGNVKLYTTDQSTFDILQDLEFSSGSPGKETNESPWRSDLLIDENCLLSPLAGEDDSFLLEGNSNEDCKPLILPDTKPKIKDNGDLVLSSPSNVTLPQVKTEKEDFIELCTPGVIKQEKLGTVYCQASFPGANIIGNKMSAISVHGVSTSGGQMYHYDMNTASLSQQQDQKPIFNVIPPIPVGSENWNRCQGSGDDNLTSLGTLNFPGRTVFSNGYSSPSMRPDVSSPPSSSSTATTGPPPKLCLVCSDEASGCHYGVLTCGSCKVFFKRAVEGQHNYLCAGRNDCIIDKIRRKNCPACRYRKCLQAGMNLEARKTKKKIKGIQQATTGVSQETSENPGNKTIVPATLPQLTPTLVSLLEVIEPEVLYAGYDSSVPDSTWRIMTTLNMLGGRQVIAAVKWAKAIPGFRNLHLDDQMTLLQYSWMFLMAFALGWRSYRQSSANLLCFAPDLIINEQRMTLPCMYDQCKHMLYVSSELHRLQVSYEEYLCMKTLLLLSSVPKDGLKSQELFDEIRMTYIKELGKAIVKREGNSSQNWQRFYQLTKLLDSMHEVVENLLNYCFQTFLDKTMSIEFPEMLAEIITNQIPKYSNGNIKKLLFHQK
Cytochrome P450 1A2 (Homo sapiens), sequence (P05177 whole entry, looked up): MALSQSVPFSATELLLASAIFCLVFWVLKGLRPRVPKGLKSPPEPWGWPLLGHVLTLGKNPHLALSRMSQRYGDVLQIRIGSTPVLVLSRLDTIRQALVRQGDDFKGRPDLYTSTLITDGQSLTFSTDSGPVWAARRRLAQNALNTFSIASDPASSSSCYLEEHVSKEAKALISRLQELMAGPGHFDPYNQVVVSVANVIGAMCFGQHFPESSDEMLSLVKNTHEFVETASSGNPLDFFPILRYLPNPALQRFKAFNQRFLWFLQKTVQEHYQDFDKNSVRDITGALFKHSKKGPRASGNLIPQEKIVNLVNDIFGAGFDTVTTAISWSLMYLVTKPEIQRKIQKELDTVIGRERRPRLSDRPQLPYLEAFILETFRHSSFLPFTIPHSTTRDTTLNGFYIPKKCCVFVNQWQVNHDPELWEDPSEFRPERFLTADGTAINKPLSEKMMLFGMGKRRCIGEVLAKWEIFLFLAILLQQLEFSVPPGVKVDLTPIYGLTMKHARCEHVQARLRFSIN
Lysosomal acid glucosylceramidase (Homo sapiens), sequence (P04062 whole entry, looked up): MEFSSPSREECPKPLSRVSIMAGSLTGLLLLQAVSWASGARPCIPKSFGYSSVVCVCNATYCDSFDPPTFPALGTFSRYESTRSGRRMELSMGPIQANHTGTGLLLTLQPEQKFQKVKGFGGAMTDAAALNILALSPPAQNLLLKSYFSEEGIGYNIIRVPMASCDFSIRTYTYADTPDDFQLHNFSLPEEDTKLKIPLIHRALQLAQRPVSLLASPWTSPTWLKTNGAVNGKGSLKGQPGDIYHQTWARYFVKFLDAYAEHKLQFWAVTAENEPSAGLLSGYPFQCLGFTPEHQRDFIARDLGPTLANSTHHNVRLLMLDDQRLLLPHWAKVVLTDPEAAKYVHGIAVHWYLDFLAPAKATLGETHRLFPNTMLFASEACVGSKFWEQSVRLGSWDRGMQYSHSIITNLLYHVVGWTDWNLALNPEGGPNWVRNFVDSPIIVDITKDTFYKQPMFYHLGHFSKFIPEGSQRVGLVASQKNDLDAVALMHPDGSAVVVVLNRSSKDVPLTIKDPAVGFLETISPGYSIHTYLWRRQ
3',5'-cyclic-AMP phosphodiesterase 4B (Homo sapiens), sequence (Q07343 whole entry, looked up): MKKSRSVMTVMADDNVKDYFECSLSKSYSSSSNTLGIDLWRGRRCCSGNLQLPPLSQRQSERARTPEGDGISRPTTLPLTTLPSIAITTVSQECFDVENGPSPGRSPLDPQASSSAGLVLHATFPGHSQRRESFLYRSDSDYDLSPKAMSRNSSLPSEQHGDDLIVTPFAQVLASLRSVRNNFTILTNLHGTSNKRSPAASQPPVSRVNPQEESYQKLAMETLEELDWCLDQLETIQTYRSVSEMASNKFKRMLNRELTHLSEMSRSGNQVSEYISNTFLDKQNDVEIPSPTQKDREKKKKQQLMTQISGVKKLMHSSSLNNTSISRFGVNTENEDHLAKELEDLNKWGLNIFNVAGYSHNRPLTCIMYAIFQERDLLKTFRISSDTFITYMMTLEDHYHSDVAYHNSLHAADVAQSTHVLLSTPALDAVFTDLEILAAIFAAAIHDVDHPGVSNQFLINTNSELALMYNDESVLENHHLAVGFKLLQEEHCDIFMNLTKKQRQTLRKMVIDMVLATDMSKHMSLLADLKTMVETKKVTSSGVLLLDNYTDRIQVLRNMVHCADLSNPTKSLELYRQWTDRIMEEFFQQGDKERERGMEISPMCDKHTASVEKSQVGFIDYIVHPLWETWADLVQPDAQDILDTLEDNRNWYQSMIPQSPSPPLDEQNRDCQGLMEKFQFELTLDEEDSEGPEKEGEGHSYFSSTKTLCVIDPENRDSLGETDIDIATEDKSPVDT
Cytochrome P450 3A4 (Homo sapiens), sequence (P08684 whole entry, looked up): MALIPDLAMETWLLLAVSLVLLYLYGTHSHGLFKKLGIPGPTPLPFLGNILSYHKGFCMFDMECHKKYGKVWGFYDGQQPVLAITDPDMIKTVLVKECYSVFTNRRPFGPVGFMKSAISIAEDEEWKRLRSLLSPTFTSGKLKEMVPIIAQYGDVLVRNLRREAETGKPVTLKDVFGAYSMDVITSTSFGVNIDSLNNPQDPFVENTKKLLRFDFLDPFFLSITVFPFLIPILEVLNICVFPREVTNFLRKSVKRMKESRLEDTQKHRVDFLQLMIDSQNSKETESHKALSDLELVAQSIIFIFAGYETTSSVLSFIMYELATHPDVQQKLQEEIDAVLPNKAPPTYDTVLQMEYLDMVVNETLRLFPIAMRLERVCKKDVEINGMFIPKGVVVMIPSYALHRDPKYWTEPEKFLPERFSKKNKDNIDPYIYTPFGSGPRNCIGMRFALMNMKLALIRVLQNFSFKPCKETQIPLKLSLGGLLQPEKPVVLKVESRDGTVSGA
Cytochrome P450 2C9 (Homo sapiens), sequence (P11712 whole entry, looked up): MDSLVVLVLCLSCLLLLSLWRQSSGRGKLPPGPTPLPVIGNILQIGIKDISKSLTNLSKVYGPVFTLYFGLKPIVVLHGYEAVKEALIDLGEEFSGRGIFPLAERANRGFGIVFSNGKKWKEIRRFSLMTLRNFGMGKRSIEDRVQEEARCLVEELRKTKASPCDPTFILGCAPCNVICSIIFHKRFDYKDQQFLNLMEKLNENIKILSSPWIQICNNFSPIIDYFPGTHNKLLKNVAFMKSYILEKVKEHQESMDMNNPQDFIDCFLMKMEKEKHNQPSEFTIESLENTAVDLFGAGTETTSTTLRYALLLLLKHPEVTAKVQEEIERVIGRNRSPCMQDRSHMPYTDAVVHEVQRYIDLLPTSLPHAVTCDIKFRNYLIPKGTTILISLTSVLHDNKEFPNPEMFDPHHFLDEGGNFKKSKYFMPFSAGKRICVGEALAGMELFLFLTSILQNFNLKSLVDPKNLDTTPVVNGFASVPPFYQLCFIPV
Cytochrome P450 2C19 (Homo sapiens), sequence (P33261 whole entry, looked up): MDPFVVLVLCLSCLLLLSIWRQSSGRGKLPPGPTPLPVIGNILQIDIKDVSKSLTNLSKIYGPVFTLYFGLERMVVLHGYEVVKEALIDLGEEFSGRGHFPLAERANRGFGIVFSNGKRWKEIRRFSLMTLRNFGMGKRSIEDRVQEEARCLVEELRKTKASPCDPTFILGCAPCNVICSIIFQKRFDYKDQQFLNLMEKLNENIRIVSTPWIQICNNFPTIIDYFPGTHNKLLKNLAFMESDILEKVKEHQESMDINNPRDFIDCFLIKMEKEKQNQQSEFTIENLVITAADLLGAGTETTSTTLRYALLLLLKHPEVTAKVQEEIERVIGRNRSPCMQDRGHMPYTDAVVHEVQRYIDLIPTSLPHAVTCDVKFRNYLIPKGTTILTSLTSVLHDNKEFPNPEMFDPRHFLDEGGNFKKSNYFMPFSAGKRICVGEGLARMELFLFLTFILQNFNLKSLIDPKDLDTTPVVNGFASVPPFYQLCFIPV

COc1ccc(CNc2ncncc2-c2ccc(N(C)C)cc2)c(OC)c1
inactive: Potency [1] > 11.4 µM | activity change, negative = inhibition [2] -8.89% | activity change, negative = inhibition [4] 1.33% | activity, negative = inhibition [5] 0.205% | Potency [6] > 46 µM | Potency [7] > 46 µM | Potency [8] | Potency [10] | outcome [12]
active: Potency [3] 0.631 µM | Potency [9] 0.199 µM | Potency [11] 1.58 µM

COc1cccc(Nc2ncc3nc(CCc4ccccc4)c(=O)n(CCC#N)c3n2)c1
inactive: Potency [1] > 11.4 µM | activity change, negative = inhibition [2] -11.6% | Potency [3] | activity change, negative = inhibition [4] -14.1% | activity, negative = inhibition [5] -2.69% | Potency [6] > 9.22 µM | Potency [7] > 46 µM | Potency [8] | Potency [10] | outcome [12]

CC(=O)N1CCC2(CC1)CCN(c1ccc(-c3ccccc3)cc1)CC2
active: Potency [3] 10 µM
inactive: Potency [1] > 11.4 µM | activity change, negative = inhibition [2] 47.5% | activity change, negative = inhibition [4] -28% | activity, negative = inhibition [5] -16.9% | Potency [7] > 46 µM | Potency [8] | Potency [13] | outcome [12]

COc1ccc(Oc2ncc3nc(-c4ccc(Cl)cc4)c(=O)n(C)c3n2)cc1
inactive: Potency [1] > 11.4 µM | activity change, negative = inhibition [2] -22.1% | activity change, negative = inhibition [4] -2.12% | activity, negative = inhibition [5] -5.79% | Potency [6] > 9.22 µM | Potency [7] > 46 µM | Potency [8] | Potency [13] | Potency [10] | outcome [12]
active: Potency [3] 0.631 µM

COc1ncc2nc(CCc3ccccc3)c(=O)n(CCC#N)c2n1
active: Potency [3] 15.8 µM
inactive: Potency [1] > 11.4 µM | activity change, negative = inhibition [2] -1.07% | activity change, negative = inhibition [4] -10.8% | activity, negative = inhibition [5] -4.61% | Potency [6] > 9.22 µM | Potency [7] > 46 µM | Potency [8] | Potency [13] | activation [14] -14.7% | outcome [12]

O=c1cnc2cnc(OCc3ccccc3)nc2n1Cc1ccc(F)cc1
active: Potency [3] 12.6 µM | Potency [9] 5.01 µM
inactive: Potency [1] > 11.4 µM | activity change, negative = inhibition [2] -29.4% | activity change, negative = inhibition [4] -14.6% | activity, negative = inhibition [5] -21.4% | Potency [6] > 9.22 µM | Potency [7] > 46 µM | Potency [8] | Potency [10] | outcome [12]

CN1CCN(c2ccnc(-c3cccc(NS(C)(=O)=O)c3)n2)CC1
active: Potency [3] 12.6 µM
inactive: Potency [1] > 11.4 µM | activity change, negative = inhibition [2] -6.86% | activity change, negative = inhibition [4] -9.78% | activity, negative = inhibition [5] 7.5% | Potency [6] > 46 µM | Potency [7] > 46 µM | Potency [8] | Potency [13] | Potency [10] | Potency [15] | activation [14] 0.356% | outcome [16] | outcome [12]

COc1cccc(Cn2c(=O)cnc3cnc(Oc4cccc(Cl)c4)nc32)c1
inactive: Potency [1] > 11.4 µM | activity change, negative = inhibition [2] -19.7% | activity change, negative = inhibition [4] -4.32% | activity, negative = inhibition [5] -20.6% | Potency [6] > 9.22 µM | Potency [7] > 46 µM | Potency [8] | Potency [10] | outcome [12]
active: Potency [3] 12.6 µM | Potency [17] 3.98 µM | Potency [9] 5.01 µM

O=c1c(-c2cc(F)cc(F)c2)nc2cnc(Oc3ccccc3)nc2n1C1CC1
inactive: Potency [1] > 11.4 µM | activity change, negative = inhibition [2] -6.73% | activity change, negative = inhibition [4] -0.993% | activity, negative = inhibition [5] -0.523% | Potency [6] > 9.22 µM | Potency [7] > 46 µM | Potency [8] | Potency [13] | activation [14] 7.93% | outcome [12]
active: Potency [3] 2.51 µM

COCCn1c(=O)c(-c2ccc(F)c(F)c2)nc2cncnc21
inactive: Potency [1] > 11.4 µM | activity change, negative = inhibition [2] -26.5% | activity change, negative = inhibition [4] -12.1% | activity, negative = inhibition [5] 0.716% | Potency [6] > 9.22 µM | Potency [7] > 46 µM | Potency [8] | Potency [13] | Potency [10] | outcome [12]
active: Potency [3] 0.251 µM

CC(C)NC(=O)N1CCCC2(CCN(C(=O)c3cccn3C)CC2)C1
inactive: Potency [1] > 11.4 µM | activity change, negative = inhibition [2] 4.84% | Potency [3] | activity change, negative = inhibition [4] -17.7% | activity, negative = inhibition [5] 14.5% | Potency [7] > 46 µM | Potency [8] | Potency [13] | Potency [10] | outcome [12]

Cn1cccc1C(=O)N1CCC[C@@]2(CCN(Cc3nccs3)C2)C1
inactive: Potency [1] > 11.4 µM | activity change, negative = inhibition [2] -4.63% | Potency [3] | activity change, negative = inhibition [4] 12.5% | activity, negative = inhibition [5] 9.2% | Potency [7] > 46 µM | Potency [8] | Potency [13] | Potency [10] | outcome [12]

O=C(c1cnccn1)N1CCC2(CC1)CCN(c1ncccn1)CC2
inactive: Potency [1] > 11.4 µM | activity change, negative = inhibition [2] -5.54% | Potency [3] | activity change, negative = inhibition [4] 6.93% | activity, negative = inhibition [5] -9.82% | Potency [7] > 46 µM | Potency [8] | Potency [13] | Potency [9] | outcome [12]
active: Potency [10] 7.94 µM

CS(=O)(=O)N1CCC2(CCN(Cc3nccs3)CC2)CC1
inactive: Potency [1] > 11.4 µM | activity change, negative = inhibition [2] 3.17% | Potency [3] | activity change, negative = inhibition [4] 9.85% | activity, negative = inhibition [5] -5.91% | Potency [7] > 46 µM | Potency [8] | Potency [13] | outcome [12]
